# Screening results from PubChem.
# HT1080 IDH1KD tx – qHTS for induction of synthetic lethality in tumor cells producing 2HG: qHTS for the HT-1080-IDH1KD cell line; HT-1080 IDH1 knockdown viability, ATP luminescence, 48 h; Potency, µM (doses to about 46.1 µM), for inactives: at the highest dose activity, negative = toxicity, hits mostly cytotoxic; 360,000 tested, 2% active;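 note: potency is the fitted concentration of half-maximal effect; 0% = DMSO wells and -100% = cell-free medium wells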
#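 Using the IDH1-knockdown HT-1080 line run in the same batch and compound series as the NT line, viability after 48 h at 37 °C was determined by CellTiter-Glo luminescence and expressed as % activity.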
# TDP1 cell noCPT – qHTS for Inhibitors of human tyrosyl-DNA phosphodiesterase 1 (TDP1): qHTS in cells in absence of CPT. Potency, µM (highest dose often 46.2 µM), for the others: at the highest dose activity change, negative = growth inhibition, hits mostly inhibitors. AID 686978, 2013. 420,000 tested, 15% active. DT40 Tdp1-/- hTDP1 cells, no CPT, ATP luminescence, 48 h; note: potency is the fitted concentration of half-maximal effect; nearly all actives have a fitted effect of over 55% in size
#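 Readout: luminescence from CellTiter-Glo after 30 min in the dark at RT. Cells: DT40 Tdp1-/- with stable hTDP1, 400/well. Exposure: compounds alone, ≥48 hr, 37 °C.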
# HT1080NT lethal – qHTS for induction of synthetic lethality in tumor cells producing 2HG: qHTS for the HT-1080-NT fibrosarcoma cell line. AID 686970, 2013. Potency, µM (series often up to 46.1 µM), for inactives: at the highest dose activity, negative = less viability, hits mostly cytotoxic. 360,000 tested, 1.6% active. HT-1080-NT fibrosarcoma viability, CellTiter-Glo ATP luminescence, 48 h;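 note: NT is the 2HG producing partner of a matched IDH1 knockdown line; potency is the fitted concentration of half-maximal effect; 0% = DMSO-treated cells and -100% = media-only wells without cells; nearly all actives have a fitted effect of over 55% in size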
#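 Viability of the 2HG-overproducing fibrosarcoma line after 48 hours of compound exposure at 37 degrees C was determined by luminescence with CellTiter-Glo, and concentration-effect curves were then fitted and categorized.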
# TDP1 cell CPT – qHTS for Inhibitors of human tyrosyl-DNA phosphodiesterase 1 (TDP1): qHTS in cells in presence of CPT; chicken DT40 Tdp1-/-;hTDP1 cells + 20 nM CPT, ATP luminescence, 48 h; Potency, µM (highest dose often 46.2 µM), without a hit: top-dose activity change, negative = growth inhibition, actives largely listed as inhibitors; 420,000 tested, 12% active; AID 686979, 2013; note: potency is the fitted concentration of half-maximal effect; nearly all actives have a fitted effect of over 55% in size
#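 Chicken DT40 Tdp1-/- cells stably complemented with human TDP1 were seeded at 400 cells/well in medium containing 20 nM camptothecin, exposed to pin-transferred compounds, and grown at 37 °C for at least 48 hr. Viability was read as ATP luminescence.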
# 12-LOX inh – Primary qHTS assay for inhibitors of human arachidonate 12S-lipoxygenase (ALOX12): Round 2; Polyunsaturated fatty acid lipoxygenase ALOX12 (Homo sapiens), P18054; AID 1671190, 2021; 580,000 tested, 1.1% active; purified 12hLO, xylenol orange hydroperoxide absorbance; Potency, µM (doses to about 108 µM), for inactives: at the top dose activity change, negative = inhibition, hits mostly inhibitors; note: potency is the fitted concentration of half-maximal effect
# Target sequence (P18054 whole entry, looked up): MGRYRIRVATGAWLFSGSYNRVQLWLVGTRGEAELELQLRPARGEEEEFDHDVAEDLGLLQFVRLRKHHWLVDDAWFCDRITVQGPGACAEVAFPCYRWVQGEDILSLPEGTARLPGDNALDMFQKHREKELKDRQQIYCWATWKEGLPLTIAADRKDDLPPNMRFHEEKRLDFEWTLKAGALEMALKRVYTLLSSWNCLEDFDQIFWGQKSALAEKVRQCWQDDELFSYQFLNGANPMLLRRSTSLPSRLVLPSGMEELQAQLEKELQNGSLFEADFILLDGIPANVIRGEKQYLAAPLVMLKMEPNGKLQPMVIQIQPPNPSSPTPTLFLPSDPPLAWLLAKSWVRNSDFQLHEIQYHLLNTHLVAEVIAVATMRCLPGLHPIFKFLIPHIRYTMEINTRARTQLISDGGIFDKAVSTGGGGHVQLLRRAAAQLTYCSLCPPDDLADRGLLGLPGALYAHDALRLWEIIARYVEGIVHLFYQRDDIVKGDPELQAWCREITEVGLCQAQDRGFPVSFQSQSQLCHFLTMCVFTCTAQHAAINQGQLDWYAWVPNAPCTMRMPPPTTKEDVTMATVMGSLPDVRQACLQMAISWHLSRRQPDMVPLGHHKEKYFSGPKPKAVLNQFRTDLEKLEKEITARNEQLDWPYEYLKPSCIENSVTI
#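 Purified human 12hLO (150 nM final) in 25 mM Hepes, 0.01% Triton X-100, pH 7.0 was preincubated 15 min at room temperature with compound. Then 40 uM arachidonic acid was added, 30 min. Hydroperoxide was read by Fe-XO absorbance ratio 573/405 nm.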
# IL1B secr inh – qHTS for Inhibitors of Inflammasome Signaling: IL-1-beta AlphaLISA Primary Screen | activity change, % at 57.5 µM | THP-1 LPS/ATP IL-1B secretion, AlphaLISA, 16 h; stronger effect = lower value | 360,000 tested, 4.7% active; in the data active = activity change below about -50%; inconclusive = mostly about -30% to -49%
#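 THP-1 cells pretreated 1 hr with compounds (up to 57.5 uM final), then stimulated with LPS (250 ng/mL final) plus ATP (1.25 mM final); secreted IL-1B measured by AlphaLISA after 16 hr, decreased signal indicating inhibition.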
# Starred values were filed as active, the others as inactive; ? = inconclusive; nt = no result shown; [ ] = dose if it differs, or a comment. This is one part of a sample in which hits are shown more often than they occur. Unless noted, calls come from the whole dose curve; as a rule, active = well fitted curve in the direction sought with a large enough effect; inconclusive = small, poorly fitted or top-dose-only effect, or another doubt; inactive = no such curve, though single readings can be large; an effect the other way counts as inactive or inconclusive. Unless noted, % is set by controls: 0 for no effect and ±100 for the full control effect.
SMILES,HT1080 IDH1KD tx,TDP1 cell noCPT,HT1080NT lethal,TDP1 cell CPT,12-LOX inh,IL1B secr inh
COCCc1ccc(OC2(C)CCN(Cc3cccc(OCOC)c3)C2)cc1 (stereo unspecified),0.5%,?,16.1%,?,-26.2%,-24.9
Cc1ccc(-n2cc(CN3CCN(Cc4nccn4C)CC3)c(-c3ccc(F)cc3)n2)cc1,?,?,?,?,0.3%,?
Fc1ccc(Nc2cccc3nccnc23)cc1,6.3%,1.6%,9.2%,-4.6%,-0.6%,16.6
CC(C)NC(=O)C1(C)Cc2c(-c3ccc(C(N)=O)cc3)ccnc2O1 (stereo unspecified),10.3%,3.9%,14.6%,1.2%,-0.4%,5.4
COc1ccc(C2CCCN2C(=S)Nc2cccc(Cl)c2)cc1OC (stereo unspecified),-3.1%,?,0.0%,-15.1%,-6.6%,-87.0*
CCC(=O)NC(c1ccc(OC)c(OC)c1)c1nccc2cc(OC)c(OC)cc12 (stereo unspecified),nt,nt,nt,nt,32.1%,nt
CN(C)c1ccc(-c2ccnc3c2CC(C)(C(=O)NCc2ccccc2)O3)cc1 (stereo unspecified),?,5.17µM*,?,2.91µM*,-2.6%,45.6
Cc1ccc(C)c(NC(=O)Cn2c(-c3cccc(Cl)c3)nc(C)c(CCO)c2=O)c1,nt,nt,nt,nt,-5.0%,nt
COc1ccc(C(CC(=O)Nc2ccc(F)c(Cl)c2)N2Cc3ccccc3C2=O)cc1OC (stereo unspecified),nt,14.6µM*,nt,?,-29.6%,nt
O=C(NCCn1cccn1)c1ccc(OC2CCN(CCc3ccccc3)CC2)cc1,0.5%,-18.9%,-4.3%,13.4%,0.0%,-80.9*
CC1CCN(S(=O)(=O)c2cccc(C(=O)N3CCN(c4ccc(F)cc4)CC3)c2)CC1,-22.6%,?,?,14.6µM*,-20.2%,-13.6
COCc1c(C(C)C)nc(C(C)C)c(/C=C/[C@@H](O)C[C@@H](O)CC(=O)O)c1-c1ccc(F)cc1,nt,0.596µM*,nt,1.19µM*,nt,nt
Cc1ccc(C23CC4CC(CC(CN)(C4)C2)C3)cc1,?,10.3µM*,18.4µM*,6.51µM*,-13.8%,-94.6*
COc1cc(CCNC2=CC(=O)c3ncccc3C2=O)ccc1O,14.6µM*,5.8µM*,?,4.61µM*,-24.8%,-70.7*
CC(=O)c1c(C)[nH]c(C(=O)Nc2cccc(S(=O)(=O)N3CCCCC3)c2)c1C,-19.4%,14.6µM*,-18.0%,?,?,?
Cc1ccc(C2=C(O)C(=O)N(c3ccc(F)cc3)C2c2ccccc2)cc1 (stereo unspecified),nt,nt,nt,nt,9.7%,nt
CC1(C(=O)Nc2ccccc2)Cc2c(-c3cccc(C(N)=O)c3)ccnc2O1 (stereo unspecified),7.1%,-21.0%,1.1%,?,11.7%,-9.4
CCCSc1ncnc2c1c(-c1ccccc1)cn2-c1ccccc1OC,nt,20.6µM*,nt,?,-15.6%,nt
COc1ccc(CNC(=O)c2cnn(-c3ccccc3)c2-n2cccc2)cc1OC,nt,18.4µM*,nt,?,2.1%,nt
O=c1c(Cl)c(N2CCN(c3ccc(F)cc3)CC2)cnn1C12CC3CC(CC(C3)C1)C2,0.4%,?,1.4%,?,-23.5%,11.4
CCCCC(=O)Nc1ncc(Br)s1,?,-12.0%,-1.0%,-22.9%,13.4%,-7.2
O=C(c1ccc(OC2CCN(C/C=C/c3ccccc3)CC2)cc1)N1CCCCC1,-5.8%,?,-21.3%,?,?,?
CC(C)c1ccc(CN2CCN(C(=O)CSc3nnnn3C3CC3)CC2)cc1,-3.6%,11.6µM*,?,?,-1.9%,?
CN(C)CCN(C)c1cc2c(c3c1ccn3C)C1CCC2O1 (stereo unspecified),4.1%,?,6.7%,?,?,-3.5
COc1ccc(NC(=S)N(CCCN2CCCC2)Cc2cccn2Cc2ccc(Cl)cc2)cc1Cl,?,20.6µM*,?,14.6µM*,0.0%,-51.6*
SMILES,HT1080 IDH1KD tx,TDP1 cell noCPT,HT1080NT lethal,TDP1 cell CPT,12-LOX inh,IL1B secr inh
CC1CCN(c2ncnc3c2c(-c2ccccc2)cn3-c2ccc(Br)cc2)CC1,nt,13.7%,nt,-0.4%,-17.9%,nt
COc1ccc(N2CCN(CC(=O)Nc3ccccc3C(=O)NCc3ccccc3)CC2)cc1,-8.8%,18.4µM*,-13.0%,14.6µM*,-0.6%,3.1
CN(CC1CCOC1)C(=O)Nc1ccc(Br)cc1 (stereo unspecified),nt,nt,nt,nt,28.5%,nt
Oc1ccc(Cl)cc1C1=NNC(c2ccc(Cl)cc2)C1 (stereo unspecified),?,13µM*,-18.0%,23.1µM*,?,?
O=C(C1=C[C@H](c2ccc(C(F)(F)F)cc2)C[C@H](OCCCCO)O1)N1CCN(Cc2ccc3c(c2)OCO3)CC1,?,?,-25.3%,?,-4.2%,-66.6*
CC(Sc1ccc(C(F)(F)F)cn1)C(=O)NC(c1ccccc1)c1ccccc1 (stereo unspecified),nt,nt,nt,nt,-19.9%,nt
CCOC(=O)c1ccc2ncc(C(=O)OCC)c(NCCCOC(=O)c3cccnc3)c2c1,nt,nt,nt,nt,76.0%,nt
CCn1c2c(c(=O)n1Cc1ccccc1)CCN(C(=O)c1cn[nH]c1)C2,nt,nt,nt,nt,58.6%[176 µM],nt
O=C(Cc1n[nH]c(=O)c2ccccc12)OCC(=O)c1ccc2c(c1)OCCO2,8.2µM*,1.3µM*,?,0.92µM*,0.0%,64.2
Cc1noc2c(N(C)C)cc(-c3ccc(F)cc3)nc12,nt,nt,nt,nt,-20.9%[176 µM],nt
CCC(C)c1ccc(NC(=O)CC(C)C)cc1 (stereo unspecified),nt,nt,nt,nt,4.4%,nt
Cc1ccc(C(OCC(O)CN2CCCCC2)c2ccccc2)cc1 (stereo unspecified),0.0%,23.1µM*,-9.8%,1.0%,-21.0%,?
OC(COC(c1ccc(Cl)cc1)c1ccc(Cl)cc1)CN1CCCC1 (stereo unspecified),-8.5%,-19.6%,-5.6%,?,-8.8%,-51.2*
COc1ccc([C@H]2C[C@@H](O)[C@@H](O)[C@@H]2NC(=O)c2cc3ccccc3s2)cc1,nt,nt,nt,nt,-10.6%[176 µM],nt
CCOc1ccc(Cl)cc1S(=O)(=O)n1cnc2ccccc21,11.2µM*,4.47µM*,11.2µM*,6.31µM*,?,16.1
C[C@H]1NC(=O)[C@]2(C)[C@@H](c3ccccc3)[C@H]3COc4ccccc4[C@@H]3N2C1=O,6.1%,-13.6%,14.3%,0.0%,-13.8%,0.1
CC(=O)NCCNC(=O)c1ccc(-n2c(C)ccc2C)cc1,-6.4%,-29.3%,-8.9%,-15.7%,4.0%,-75.7*
COc1ccc(-n2nc(C)c([C@@H]3C=C[C@@H](NCc4ccc(N(C)C)cc4)C3)c2C)cc1,nt,nt,nt,nt,38.4%[176 µM],nt
